# Measurements reported in PubChem BioAssay.
# Values joined by “and” are separate entries in the source; they are usually repeats but may differ in a detail not shown here. Equal entries are not always repeated. For some assays here: Potency and affinity values are given separately. Active and inactive are the calls of the source. Rule as the data show it, unless noted: active = parasite load remaining mostly below about 12% (no sharp cut-off); inactive = mostly above about 10%.
# Legend:
# [1] = blockers of polyQ-driven CASP3 activation – cell-based (AID 1583); conditions: polyglutamine-induced caspase-3 activation, cell assay; stronger effect = higher value;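 tested at 10 µM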
# [2] = yeast 75Q aggregation reduction – 75Q-TubU reporter (AID 1593); conditions: Yeast 75Q polyglutamine aggregation reporter
# [3] = restoration of touch response, mutant HTT neurons – whole organism, C. elegans mechanosensory neurons, N-terminal huntingtin (AID 1599); conditions: C. elegans polyQ-huntingtin mechanosensory neurons, stronger effect = higher value
# [4] = blockers of cytochrome c efflux from mitochondria – biochemical, purified mitochondria (AID 1603); conditions: stronger effect = lower value;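 also: mouse liver mitochondria challenged with calcium chloride; signal normalized to the plate average as 100%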
# [5] = polyglutamine aggregate formation blockers (AID 1604); conditions: polyglutamine-induced protein aggregation inhibition assay; stronger effect = higher value; tested at 2.5 µM
# [6] = glutamate transport activators, MN-1 cells, MN-1 cell line (AID 1612); conditions: MN-1 motor neuron cells, stronger effect = higher value;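 also: tested at 1 µM final; 0% = mean of DMSO vehicle wells on each plate; positive means more glutamate uptake than control and negative means less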
# [7] = GFP-Q80 aggregate reduction, neuronal-like cells, cell-based, NGF-treated PC12, GFPQ80 (AID 1614); conditions: PC12 NGF-treated GFP-polyQ80 inclusion reduction;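 also: lower means fewer inclusions and 0 means no inclusions at all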
# [8] = 75Q-TubH aggregate inhibition, S. cerevisiae, yeast (AID 1616); conditions: S. cerevisiae 75Q-TubH polyglutamine aggregation suppression; stronger effect = higher value
# [9] = P. berghei load reduction in hepatocytes – cell-based, HepG2, luciferase luminescence, HepG2 viability, primary screen (AID 624349);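 also: 100% = mean of DMSO negative control wells on the same plate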; conditions: P. berghei liver stage in HepG2, luciferase luminescence, concentration not given here; parasite load remaining: stronger effect = lower value; viability: measured here: HepG2 viability without parasites
# [10] = tested on: Hepatitis C virus NS3 helicase; experiment: blockers of NS3h binding to ssDNA – biochemical, fluorescence polarization, LOPAC1280 library, primary screen (AID 687035; in the data active = inhibition above about 37%); conditions: Purified HCV NS3 helicase, Cy5-dT15 ssDNA binding fluorescence polarization; stronger effect = higher value; concentration not given here
# [11] = compounds altering Cy5-DNA-NS3h complex signal – biochemical, LOPAC1280, artefact control for HCV NS3 helicase inhibitor project (AID 687037; call rule not given here); conditions: Cy5-DNA-NS3h complex fluorescence interference counterscreen
# [12] = EMT-state selective cytotoxicity in co-culture – imaging, PC-3E GFP, TEM4-18 mCherry, primary screen (AID 1345086;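 active = compounds killing one labelled cell type while sparing the other, by normalised counts and ratio limits, not self-fluorescent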;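 as to all read-outs here: cells exposed to compound for 72 h before imaging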;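 as to red/green cell ratio (normalised): normalised mesenchymal count divided by normalised epithelial count so high means epithelial killing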); conditions: PC-3E GFP / TEM4-18 mCherry co-culture, imaging cell counts, at 1 µM; for red/green cell ratio (normalised): actives lie on both sides, counts scaled to control wells, 1 = unselective
# [13] = viability loss with induced miR-34 in A549 – imaging, A549 dox-inducible miR-34, nuclei and caspase counts, primary screen (AID 1347080;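 active = compounds whose cell count with miR-34 switched on is under 0.7 times the count with it off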); conditions: A549 miR-34 inducible, Hoechst nuclei count, 48 h
# [14] = target: Mitogen-activated protein kinase 7 (Homo sapiens) (UniProt Q13164); experiment: Gal4-ERK5 driven luciferase induction – cell-based, HTS, primary screen (AID 1508626;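 active = luciferase signal above three times the same-plate solvent-only control wells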;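 also: luciferase driven by Gal4-ERK5 fusion binding five Gal4 sites before minimal TATA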); conditions: HeLa Gal4-ERK5 transactivation, 18 h, at 5 µM, stronger effect = higher value
# Chain of Mitogen-activated protein kinase 7 (Homo sapiens) (Q13164 whole entry, looked up, the tested form may be a part): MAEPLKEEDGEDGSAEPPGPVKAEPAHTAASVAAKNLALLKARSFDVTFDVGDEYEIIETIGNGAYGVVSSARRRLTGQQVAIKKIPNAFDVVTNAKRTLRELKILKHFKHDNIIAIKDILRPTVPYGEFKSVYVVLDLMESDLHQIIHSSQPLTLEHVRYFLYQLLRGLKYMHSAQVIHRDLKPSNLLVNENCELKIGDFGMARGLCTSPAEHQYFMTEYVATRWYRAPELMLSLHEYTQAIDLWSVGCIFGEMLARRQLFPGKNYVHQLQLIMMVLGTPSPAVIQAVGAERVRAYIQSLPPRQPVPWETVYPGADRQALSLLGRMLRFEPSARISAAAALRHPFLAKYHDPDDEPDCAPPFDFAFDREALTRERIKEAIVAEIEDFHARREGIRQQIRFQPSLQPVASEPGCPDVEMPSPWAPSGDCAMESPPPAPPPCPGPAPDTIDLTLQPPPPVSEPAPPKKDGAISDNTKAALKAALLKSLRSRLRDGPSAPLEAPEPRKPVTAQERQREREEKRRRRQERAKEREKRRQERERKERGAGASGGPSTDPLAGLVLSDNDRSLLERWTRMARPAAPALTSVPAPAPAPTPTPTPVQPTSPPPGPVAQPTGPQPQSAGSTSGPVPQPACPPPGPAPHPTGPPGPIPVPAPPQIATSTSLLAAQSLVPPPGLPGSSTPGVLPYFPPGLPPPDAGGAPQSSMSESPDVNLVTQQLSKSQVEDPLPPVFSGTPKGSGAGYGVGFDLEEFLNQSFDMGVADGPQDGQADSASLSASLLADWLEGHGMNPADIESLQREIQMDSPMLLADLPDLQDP
# [15] = target: NAD(+) hydrolase SARM1 (Homo sapiens) (UniProt Q6SZW1); experiment: blocking NAD cleavage by SARM1 SAM-TIR – cell lysate, NAD-Glo luminescence (AID 1508614;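 active = compound whose remaining NAD level is above about 45 nM, limit read from the data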;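 also: higher remaining NAD means stronger inhibition of SARM1 NADase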); conditions: SAM-TIR HEK293T lysate NADase, at 1 µM, stronger effect = higher value
# Chain of NAD(+) hydrolase SARM1 (Homo sapiens) (Q6SZW1 whole entry, looked up): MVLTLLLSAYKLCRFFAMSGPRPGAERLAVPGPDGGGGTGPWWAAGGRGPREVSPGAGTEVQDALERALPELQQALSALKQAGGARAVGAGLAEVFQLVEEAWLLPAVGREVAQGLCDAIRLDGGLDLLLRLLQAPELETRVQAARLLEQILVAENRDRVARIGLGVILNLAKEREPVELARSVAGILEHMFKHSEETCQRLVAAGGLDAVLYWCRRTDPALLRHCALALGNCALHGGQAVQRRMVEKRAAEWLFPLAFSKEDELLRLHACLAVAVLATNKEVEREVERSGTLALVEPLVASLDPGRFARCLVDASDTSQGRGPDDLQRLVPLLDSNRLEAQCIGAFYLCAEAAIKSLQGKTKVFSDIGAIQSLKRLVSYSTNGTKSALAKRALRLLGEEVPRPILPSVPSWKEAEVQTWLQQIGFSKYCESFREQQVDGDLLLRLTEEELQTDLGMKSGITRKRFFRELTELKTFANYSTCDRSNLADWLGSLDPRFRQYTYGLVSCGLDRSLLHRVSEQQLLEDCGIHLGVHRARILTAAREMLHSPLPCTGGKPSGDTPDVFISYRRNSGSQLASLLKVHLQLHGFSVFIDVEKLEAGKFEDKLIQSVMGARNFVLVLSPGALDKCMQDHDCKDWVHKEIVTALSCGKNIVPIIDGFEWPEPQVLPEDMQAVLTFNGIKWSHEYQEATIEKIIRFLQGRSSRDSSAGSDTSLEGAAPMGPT
# [16] = measured here: epithelial PC-3E GFP cell survival
# [17] = measured here: mesenchymal TEM4-18 mCherry cell survival
# [18] = stronger effect = lower value, cell number ratio, induced over uninduced
# [19] = measured here: relative caspase fold change +Dox/-Dox
# [20] = measured here: total cells with miR-34 induction, stronger effect = lower value
# [21] = measured here: total cells without miR-34 induction
structure (smiles),measurement,setting,value
CO/N=C(/C(=O)N[C@@H]1C(=O)N2C(C(=O)O)=C(COC(C)=O)CS[C@H]12)c1csc(N)n1,inhibition,[1],6.49%
same,score,[2],1.38
same,rescue above control,[3],2.83
same,cytochrome c release ratio,[4],1.43
same,inhibition of aggregation,[5],86.2%
same,glutamate uptake change,[6],-17.6%
same,inclusion score,[7],2
same,aggregation suppression score,[8],1.39
same,parasite load remaining,[9],84.7% (inactive) and 61.2% (inactive)
same,viability,[9],73.5% and 100%
same,inhibition,[10],6% (inactive)
same,fluorescence ratio (interference),[11],1 (inactive)
same,red/green cell ratio (normalised),[12],1.18 (inactive)
same,normalised cell number,[12]; [16],1.15
same,normalised cell number,[12]; [17],1.35
same,fold change,[13]; [18],0.913 (inactive)
same,fold change,[13]; [19],1.26
same,cell count,[13]; [20],11200
same,cell count,[13]; [21],12300
CC(=O)Oc1c(C)c(C)c2c(c1C)CCC(C)(CCCC(C)CCCC(C)CCCC(C)C)O2 (stereo not given),inhibition,[1],1.05%
same,score,[2],-0.71
same,rescue above control,[3],1.2
same,cytochrome c release ratio,[4],0.62
same,inhibition of aggregation,[5],56.3%
same,glutamate uptake change,[6],6.04%
same,inclusion score,[7],2
same,aggregation suppression score,[8],0.546
same,parasite load remaining,[9],74.6% (inactive)
same,viability,[9],96%
same,red/green cell ratio (normalised),[12],0.9 (inactive)
same,normalised cell number,[12]; [16],0.92
same,normalised cell number,[12]; [17],0.84
same,fold change,[13]; [18],0.901 (inactive)
same,fold change,[13]; [19],1.55
same,cell count,[13]; [20],11100
same,cell count,[13]; [21],12300
same,luciferase signal,[14],44 AU (inactive)
CCC1(C)OC(=O)N(C)C1=O (stereo not given),red/green cell ratio (normalised),[12],0.84 (inactive)
same,normalised cell number,[12]; [16],1.08
same,normalised cell number,[12]; [17],0.91
same,fold change,[13]; [18],0.92 (inactive)
same,fold change,[13]; [19],0.865
same,cell count,[13]; [20],7860
same,cell count,[13]; [21],8540
same,remaining NAD,[15],10 nM (inactive)
same,luciferase signal,[14],16 AU (inactive)
C[C@@H]1CC2C3C[C@H](F)C4=CC(=O)C=C[C@]4(C)[C@@]3(F)[C@@H](O)C[C@]2(C)[C@@]1(O)C(=O)COC(=O)C(C)(C)C (stereo not given in full),inhibition,[1],-23.2%
same,score,[2],1.34
same,rescue above control,[3],16
same,cytochrome c release ratio,[4],0.82
same,inhibition of aggregation,[5],39.8%
same,glutamate uptake change,[6],27.8%
same,inclusion score,[7],2
same,aggregation suppression score,[8],1.12
same,parasite load remaining,[9],119% (inactive) and 74% (inactive)
same,viability,[9],76.5% and 90.1%
same,red/green cell ratio (normalised),[12],1.34 (inactive)
same,normalised cell number,[12]; [16],1
same,normalised cell number,[12]; [17],1.35
same,fold change,[13]; [18],0.838 (inactive)
same,fold change,[13]; [19],1.19
same,cell count,[13]; [20],6940
same,cell count,[13]; [21],8290
same,luciferase signal,[14],20 AU (inactive)
Nc1ccc(S(=O)(=O)[O-])cc1.Nc1ccc(S(=O)(=O)[O-])cc1.[Zn+2],parasite load remaining,[9],34.7% (inactive)
same,viability,[9],93.6%
same,red/green cell ratio (normalised),[12],0.95 (inactive)
same,normalised cell number,[12]; [16],1.26
same,normalised cell number,[12]; [17],1.2
same,fold change,[13]; [18],0.91 (inactive)
same,fold change,[13]; [19],2.98
same,cell count,[13]; [20],11500
same,cell count,[13]; [21],12600
same,luciferase signal,[14],56 AU (inactive)
C[C@@H]1O[C@@H](OC[C@H]2OC(Oc3c(-c4ccc(O)c(O)c4)oc4cc(O)cc(O)c4c3=O)[C@H](O)[C@@H](O)[C@@H]2O)[C@H](O)[C@H](O)[C@H]1O (stereo not given in full),parasite load remaining,[9],80% (inactive)
same,viability,[9],104%
same,red/green cell ratio (normalised),[12],1.05 (inactive)
same,normalised cell number,[12]; [16],0.95
same,normalised cell number,[12]; [17],0.99
same,fold change,[13]; [18],0.911 (inactive)
same,fold change,[13]; [19],2.84
same,cell count,[13]; [20],11500
same,cell count,[13]; [21],12600
same,luciferase signal,[14],56 AU (inactive)
CC(C)[C@@H]1CC[C@@H](C)C[C@H]1O,inhibition,[1],18.8%
same,score,[2],1.2
same,rescue above control,[3],5.72
same,cytochrome c release ratio,[4],0.66
same,inhibition of aggregation,[5],80.3%
same,glutamate uptake change,[6],2.2%
same,inclusion score,[7],1
same,aggregation suppression score,[8],1.36
same,parasite load remaining,[9],176% (inactive) and 64.4% (inactive)
same,viability,[9],87.7% and 95.6%
same,red/green cell ratio (normalised),[12],0.86 (inactive)
same,normalised cell number,[12]; [16],0.91
same,normalised cell number,[12]; [17],0.79
same,fold change,[13]; [18],0.95 (inactive)
same,fold change,[13]; [19],2.52
same,cell count,[13]; [20],12500
same,cell count,[13]; [21],13100
same,remaining NAD,[15],10 nM (inactive)
same,luciferase signal,[14],44 AU (inactive)
C[C@H]1O[C@@H](O[C@H]2[C@@H](O)C[C@H](O[C@H]3[C@@H](O)C[C@H](O[C@H]4CC[C@]5(C)C6C[C@@H](O)[C@]7(C)[C@@H](C8=CC(=O)OC8)CC[C@]7(O)C6CC[C@@H]5C4)O[C@@H]3C)O[C@@H]2C)C[C@H](O)[C@@H]1O (stereo not given in full),inhibition,[1],80%
same,score,[2],1.17
same,rescue above control,[3],0
same,cytochrome c release ratio,[4],0.9
same,inhibition of aggregation,[5],88.9%
same,glutamate uptake change,[6],-3.95%
same,inclusion score,[7],1.5
same,aggregation suppression score,[8],1.34
same,parasite load remaining,[9],1.4% (inactive) and 1.3% (inactive)
same,viability,[9],36.1% and 54.9%
same,red/green cell ratio (normalised),[12],0.68 (inactive)
same,normalised cell number,[12]; [16],1.14
same,normalised cell number,[12]; [17],0.77
same,fold change,[13]; [18],0.434 (active)
same,fold change,[13]; [19],2.23
same,cell count,[13]; [20],193
same,cell count,[13]; [21],445
CC(=O)NS(=O)(=O)c1ccc(NC(=O)c2ccccc2C(=O)O)cc1,red/green cell ratio (normalised),[12],0.81 (inactive)
same,normalised cell number,[12]; [16],1.22
same,normalised cell number,[12]; [17],0.99
same,fold change,[13]; [18],0.886 (inactive)
same,fold change,[13]; [19],0.953
same,cell count,[13]; [20],8920
same,cell count,[13]; [21],10100
same,remaining NAD,[15],10 nM (inactive)
same,luciferase signal,[14],100 AU (inactive)
Oc1ccc2ccccc2c1,red/green cell ratio (normalised),[12],0.96 (inactive)
same,normalised cell number,[12]; [16],0.82
same,normalised cell number,[12]; [17],0.79
same,fold change,[13]; [18],0.874 (inactive)
same,fold change,[13]; [19],1.01
same,cell count,[13]; [20],7170
same,cell count,[13]; [21],8200
same,remaining NAD,[15],10 nM (inactive)
Cc1c(C)c2c(c(C)c1O)CCC(C)(CCCC(C)CCCC(C)CCCC(C)C)O2 (stereo not given),inhibition,[1],25.1%
same,score,[2],-0.94
same,rescue above control,[3],-0.91
same,cytochrome c release ratio,[4],1.24
same,inhibition of aggregation,[5],78.9%
same,glutamate uptake change,[6],-4.89%
same,inclusion score,[7],2
same,aggregation suppression score,[8],0.219
same,parasite load remaining,[9],67.5% (inactive)
same,viability,[9],90.7%
same,red/green cell ratio (normalised),[12],1.01 (inactive)
same,normalised cell number,[12]; [16],0.82
same,normalised cell number,[12]; [17],0.83
same,fold change,[13]; [18],0.899 (inactive)
same,fold change,[13]; [19],1.09
same,cell count,[13]; [20],10700
same,cell count,[13]; [21],11900
same,luciferase signal,[14],44 AU (inactive)
